# Only some compounds are listed: those with a hit (about 5.7% of all), similar ones and a draw of the others.
# HepG2 tox – kills HepG2 cells in TGF-b inhibitor counter-screen | HepG2 CAGA-GFP viability, ATP luminescence, 18 h | Potency, µM (titrated, usually from 46.1 µM), inactives show at the highest dose activity change, negative = cytotoxicity, hits mostly cytotoxic | 410,000 tested, 0.76% active | AID 588856; also: potency is read from the fitted curve at half-maximal effect
#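 CellTiter-Glo luminescence gave cytotoxicity after 18 hours at 37 degrees C. The cells were HepG2 CAGA-GFP in 1% FBS DMEM, stimulated with 500 pg/mL TGF-beta after compound addition. %Activity was normalised to no-cell wells (complete cell-killing) and DMSO (no toxicity), and curves were fitted and classified.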
# IL1B secr inh – blocks inflammasome-driven IL-1 beta release; THP-1 LPS/ATP IL-1B secretion, AlphaLISA, 16 h; active compounds read low; activity change, % at 57.5 µM; 360,000 tested, 4.7% active; AID 743279; in the data active = activity change below about -50%; inconclusive = mostly about -30% to -49%; also: % is scaled to controls: 0 for no effect and ±100 for the full control effect
#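 THP-1 cells pretreated 1 hr with compounds (up to 57.5 uM final), then stimulated with LPS (250 ng/mL final) plus ATP (1.25 mM final); secreted IL-1B measured by AlphaLISA after 16 hr, decreased signal indicating inhibition.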
# TGFb inhibitor – inhibitors of TGF-b signaling | HepG2 CAGA-GFP TGF-b/SMAD3 reporter, GFP fluorescence, 18 h; TGF-beta stimulated, 500 pg/mL final | Potency, µM (highest dose often 46.1 µM), for inactives: at the top dose activity, negative = inhibition, usual class: inhibitors | 410,000 tested, 1.2% active | AID 588855; also: potency is read from the fitted curve at half-maximal effect; % is scaled to controls: 0 for no effect and ±100 for the full control effect; nearly all actives have a fitted effect of over 65% in size
#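 Using HEPG2 CAGA-GFP reporter cells at 1000 cells/well, we pinned test compounds, stimulated with recombinant TGF-beta (500 pg/mL final) and measured total well GFP after 18 h.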
# S2 tox – reduces viability in counter-screen for ATXN expression inhibitors. S2 cells (HEK-293 line with an ATXN2-luciferase reporter) viability, CellTiter-Fluor protease fluorescence, 24 h. Potency, µM (top dose mostly 56.7 µM), usual class: cytotoxic. 400,000 tested, 0.49% active. AID 651635; also: potency is read from the fitted curve at half-maximal effect; nearly all actives have a fitted effect of over 40% in size
# ATXN2 expr inh – reduces ATXN2 reporter expression in HEK-293 cells. HEK-293 ATXN2-luciferase reporter, luminescence, 24 h. Potency, µM (titrated, usually from 57 µM), inactives show top-dose activity change, negative = inhibition, usual class: inhibitors. 360,000 tested, 0.72% active; also: potency is read from the fitted curve at half-maximal effect; % is scaled to controls: 0 for no effect and ±100 for the full control effect; nearly all actives have a fitted effect of over 55% in size
#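 ATXN2-luciferase reporter cells (luciferase flanked by upstream and downstream ATXN2 gene portions) were treated 24 h at 37 °C with compounds at up to 57 uM. SteadyGlo luminescence gave expression; GF-AFC fluorescence gave viability.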
# An asterisk follows results filed as active; i = inactive; ? = inconclusive; nt = no result shown; ! = a repeat was not active; [ ] = another dose, or the depositor's remark. Unless noted, calls follow the shape of the dose curve; as a rule, active = well fitted curve in the direction sought with a large enough effect; inconclusive = small, poorly fitted or top-dose-only effect, or another doubt; inactive = no such curve, though single readings can be large; an effect the other way counts as inactive or inconclusive.
SMILES,HepG2 tox,IL1B secr inh,TGFb inhibitor,S2 tox,ATXN2 expr inh
O=C(N/N=C/c1ccc2c(c1)OCO2)c1ccc2c(c1)OCO2,-6%,-14,-28%,i,1%
COc1ccc(OC)c(NC(=O)C2CCCN(S(=O)(=O)c3ccc4[nH]c(=O)ccc4c3)C2)c1 (stereo not drawn),-26%,nt,-18%,nt,nt
COc1ccc(CN2CCC(Cc3ccccc3)CC2)c(C)c1C,-32%,-78*,-5%,i,?
Cc1c(C(=O)N2CCC(C)CC2)c(S(=O)(=O)N2CCN(c3ccc(Cl)cc3)CC2)c(C)n1C,-2%,nt,-14%,nt,nt
CCCCCCN1C[C@H](n2cc(COC(=O)c3ccccc3)nn2)[C@@H](O)C[C@@H]1c1ccccc1,-93%,24,?,?,0%
Cc1cc(N2CCCC2)nc2ccc(NC(=S)NCCCN3CCC(C)CC3)cc12,18µM*,-140*,?,?,?
COc1ccc(C2c3ccc4ccccc4c3Oc3ncn(Cc4ccco4)c(=N)c32)cc1OC (stereo not drawn),12%,?,2%,i,-33%
CC(C)C(=O)c1cc2c(cc1NC(=O)c1ccccc1F)OCCO2,-21%,nt,?,i,-27%
COC(=O)CCC(=O)NC(=S)Nc1sc(C)c(C)c1C(N)=O,-36%,5,11µM*,?,-4%
CC1CCN(C(=O)CCc2ccc(Oc3cc([N+](=O)[O-])cc([N+](=O)[O-])c3)cc2)CC1,-4%,-57*,?,?,?
O=C1/C(=C/c2cccnc2)CCc2c1[nH]c1ccccc21,0%,-103*,-1%,i,9%
COc1cccc(/C=C2\SC(=S)N(CCC(=O)NCCc3ccc(O)cc3)C2=O)c1,-54%,-85*,?,?,?
O=C(/C=C/c1ccc(S(=O)(=O)N2CCOCC2)cc1)NC(=S)Nc1ccc(N2CCOCC2)cc1,-18%,-76*,-5%,i,1%
COc1cc(NC(=O)c2cnc(N)s2)cc(C(=O)Nc2cccc(C(F)(F)F)c2)c1,-62%,56,?,35µM*!,-5%
COc1ccc(C(=S)NCS(=O)(=O)c2ccc(C)cc2)cc1,-42%,-100*,?,i,5%
COCCN(C(=O)C(C)C)c1nnc(-c2ccc(C)cc2)s1,-10%,-22,-3%,i,10%
CCCCNC(=S)Nc1cccc(S(=O)(=O)NC2=NCCC2)c1,3.5µM*,11,-8%,i,3%
O=C(/C=C\c1ccco1)Nc1nc(-c2ccc3ccccc3c2)cs1,-10%,-72*,-7%,i,?
CC(=O)c1cccc(NC(=O)c2nc3ccccc3nc2N2CCCCC2)c1,-23%,nt,17%,i,11%
Cc1ccc(S(=O)(=O)CC(c2ccccc2)N2CCCCC2)cc1 (stereo not drawn),5%,?,0%,i,-17%
CN1CCN(NC(=O)c2cn(-c3ccccc3)nc2-c2cccc(Br)c2)CC1,-101%,-136*,?,i,-31%
COc1cccc(C2c3cc4c(cc3OC(C)(N3CCCC3)C2C)OCO4)c1O (stereo not drawn),-7%,-66*,?,i,3%
CN1C/C(=C/c2ccccc2[N+](=O)[O-])C(=O)/C(=C\c2ccccc2[N+](=O)[O-])C1,-32%,-98*,3.2µM*,nt,?
CCc1cccc(-n2c(=O)c3cccnc3n2CC(=O)NCc2ccccc2)c1,-28%,nt,?,nt,nt
Nc1ccc(-c2nc3c(Cl)cc(N)cc3[nH]2)cc1,-9%,?,-12%,i,10µM*
SMILES,HepG2 tox,IL1B secr inh,TGFb inhibitor,S2 tox,ATXN2 expr inh
CC(O)[C@H]1CNC(=S)N1CCc1cccc(F)c1 (stereo partly drawn),-1%,11,6%,i,7%
COc1ccc(S(=O)(=O)Nc2ccc(S(=O)(=O)Nc3ccc(F)cc3)cc2)cc1C,5%,-14,0%,i,-1%
OC[C@@H]1CN(Cc2ccc(F)cc2)C[C@H](n2cnc3c(Nc4ccccc4)ncnc32)O1,-30%,60,1%,i,2%
CC(=O)c1cccc(Nc2cc(C)nc3ccc(C)cc23)c1,-30%,-6,?,i,-19%
CCN(CC)CCOC(=O)c1ccc(NC(=O)c2cn(-c3ccccc3)nc2-c2cccs2)cc1,-82%,-53*,?,i,1%[11.3 µM]
O=C(NC1CCCC1)C(c1ccncc1)N(Cc1ccccc1)C(=O)c1ccc(-c2ccccc2)[nH]1 (stereo not drawn),-7%,-79*,?,i,-6%
COc1cc(/C=C/C(=O)NC(C)(C)C)ccc1OCc1ccccc1,6%,-13,-6%,i,-1%
CC(=O)Nc1ccc(S(=O)(=O)Nc2ccc(Cl)cn2)cc1,2%,8,15%,?,-13%
COc1cc(NC(=O)CCCc2nnc3n(CC(C)C)c(=O)c4sccc4n23)cc(OC)c1,1%,nt,-13%,nt,nt
COc1ccc(C(CNC(=O)COc2ccc(F)cc2Br)N2CCCC2)cc1 (stereo not drawn),-25%,-54*,8%,i,-21%
CCOc1ccc(NC(=O)CN2CCN(CC(=O)Nc3ccc(Cl)c(C(F)(F)F)c3)CC2)cc1,13µM*,-59*,?,?,?
CNC(=O)[C@@H]1C[C@@H](NCc2cccc(Oc3ccccc3)c2)CN1C(C)C,nt,nt,nt,i,nt
Cn1c(C(=O)O)c(C=O)c2ccccc21,-4%,-70*,2%,i,-15%[11.3 µM]
CCC(C)NC(=O)C1CCN(C(=O)c2cc3sccc3n2Cc2ccc(Cl)cc2)CC1 (stereo not drawn),-7%,nt,?,nt,nt
CC(C)CC1Nc2ncnc(N3CCN(c4ccccn4)CC3)c2N(Cc2ccccc2)C1=O (stereo not drawn),7%,-56*!,-5%,i,7%
COCCNc1cc(C)nc2cc(-c3ccc(C)cc3)nn12,-1%,-7,-5%,nt,28%
CC(C)(C)OC(=O)N/N=C\c1ccc([N+](=O)[O-])s1,-13%,-19,-20%,i,-10%
